# Measurements from publication PMC12820563, “FoxP3 forms a head-to-head dimer in vivo and stabilizes its multimerization on adjacent microsatellites”.
# Whole data set: some 16,000 sequences, median “rpm ratio (pull-down/input)” near 0.5, cut for the highest 2% near 5.5. This excerpt belongs to a sample that is enriched for the highest values.
# Biological target: T1, MBP-FoxP3dN (Mus musculus, UniProt Q99JB6 188-423)
# T1 sequence: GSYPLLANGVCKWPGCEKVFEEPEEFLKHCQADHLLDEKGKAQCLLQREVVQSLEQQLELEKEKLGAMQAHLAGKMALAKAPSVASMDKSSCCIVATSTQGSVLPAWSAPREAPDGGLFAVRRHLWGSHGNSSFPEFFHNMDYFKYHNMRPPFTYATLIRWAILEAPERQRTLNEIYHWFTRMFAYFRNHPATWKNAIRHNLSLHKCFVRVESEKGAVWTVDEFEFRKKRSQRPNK
# Assay: PD-seq (MBP pull-down with sequencing); 20 mM Tris-HCl pH 7.5, 100 mM NaCl, 1.5 mM MgCl2, 0.4 uM protein, 0.1 uM dsDNA library, 30 min, room temperature, amylose pull-down; high values mean tight binding
# Settings: protein: recombinant; tags: His6-MBP; chain copies: 2; dsDNA, one strand shown
# Summary of the method: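 The N-terminus-lacking fragment of mouse FoxP3 or FoxP1 carried a His6-MBP tag and was expressed in E. coli. At 0.4 µM it was incubated with 0.1 µM Klenow-filled degenerate double-stranded DNA library for 30 min at room temperature in Tris pH 7.5 buffer with NaCl and MgCl2, and complexes were caught on amylose resin, washed three times, released with proteinase K, PCR-barcoded and Illumina-sequenced. Binding is reads-per-million enrichment of pull-down over input with replicates pooled.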
row,Sequence,binding signal
1,GATGATTGTTCTCCCAGCTGATGAATTGAGCATTTCGAGTAAACAAATTTTCCTAATCTTTCTGTTCAAGCGCCATCTAC,6.08 RPM ratio (pull-down/input)
2,GATGATTGTTCTCCCAGCTGATGAATTACGCGCATCGAGTAAACAAATTTTCCTAATCTTTCTGTTCAAGCGCCATCTAC,1.54 RPM ratio (pull-down/input)
3,GATGATTGTTCTCCCAGCTGATGAATTCTTTTTATCGAGTAAACAAATTTTCCTAATCTTTCTGTTCAAGCGCCATCTAC,0.332 RPM ratio (pull-down/input)
4,GATGATTGTTCTCCCAGCTGATGAATTGTAGTTCTCGAGTAAACAAATTTTCCTAATCTTTCTGTTCAAGCGCCATCTAC,1.39 RPM ratio (pull-down/input)
5,GATGATTGTTCTCCCAGCTGATGAATTGCGCCACTCGAGTAAACAAATTTTCCTAATCTTTCTGTTCAAGCGCCATCTAC,7.19 RPM ratio (pull-down/input)
6,GATGATTGTTCTCCCAGCTGATGAATTGCCCATGTCGAGTAAACAAATTTTCCTAATCTTTCTGTTCAAGCGCCATCTAC,0.577 RPM ratio (pull-down/input)
7,GATGATTGTTCTCCCAGCTGATGAATTCTCCCATTCGAGTAAACAAATTTTCCTAATCTTTCTGTTCAAGCGCCATCTAC,0.243 RPM ratio (pull-down/input)
8,GATGATTGTTCTCCCAGCTGATGAATTGTCTTCTTCGAGTAAACAAATTTTCCTAATCTTTCTGTTCAAGCGCCATCTAC,0.478 RPM ratio (pull-down/input)
9,GATGATTGTTCTCCCAGCTGATGAATTACGCCATTCGAGTAAACAAATTTTCCTAATCTTTCTGTTCAAGCGCCATCTAC,5.04 RPM ratio (pull-down/input)
10,GATGATTGTTCTCCCAGCTGATGAATTTGCTTTGTCGAGTAAACAAATTTTCCTAATCTTTCTGTTCAAGCGCCATCTAC,6.34 RPM ratio (pull-down/input)
11,GATGATTGTTCTCCCAGCTGATGAATTGAGCGCATCGAGTAAACAAATTTTCCTAATCTTTCTGTTCAAGCGCCATCTAC,1.34 RPM ratio (pull-down/input)
12,GATGATTGTTCTCCCAGCTGATGAATTTTCGCACTCGAGTAAACAAATTTTCCTAATCTTTCTGTTCAAGCGCCATCTAC,0.504 RPM ratio (pull-down/input)
13,GATGATTGTTCTCCCAGCTGATGAATTCTTGACTTCGAGTAAACAAATTTTCCTAATCTTTCTGTTCAAGCGCCATCTAC,0.38 RPM ratio (pull-down/input)
14,GATGATTGTTCTCCCAGCTGATGAATTTTTCGTGTCGAGTAAACAAATTTTCCTAATCTTTCTGTTCAAGCGCCATCTAC,0.363 RPM ratio (pull-down/input)
15,GATGATTGTTCTCCCAGCTGATGAATTTGCAAATTCGAGTAAACAAATTTTCCTAATCTTTCTGTTCAAGCGCCATCTAC,0.496 RPM ratio (pull-down/input)
16,GATGATTGTTCTCCCAGCTGATGAATTCTGTGTATCGAGTAAACAAATTTTCCTAATCTTTCTGTTCAAGCGCCATCTAC,5.85 RPM ratio (pull-down/input)
17,GATGATTGTTCTCCCAGCTGATGAATTGAATCCTTCGAGTAAACAAATTTTCCTAATCTTTCTGTTCAAGCGCCATCTAC,0.33 RPM ratio (pull-down/input)
18,GATGATTGTTCTCCCAGCTGATGAATTTGTATGCTCGAGTAAACAAATTTTCCTAATCTTTCTGTTCAAGCGCCATCTAC,6.51 RPM ratio (pull-down/input)
19,GATGATTGTTCTCCCAGCTGATGAATTAGAGATCTCGAGTAAACAAATTTTCCTAATCTTTCTGTTCAAGCGCCATCTAC,0.32 RPM ratio (pull-down/input)
20,GATGATTGTTCTCCCAGCTGATGAATTACGAGGTTCGAGTAAACAAATTTTCCTAATCTTTCTGTTCAAGCGCCATCTAC,0.392 RPM ratio (pull-down/input)

row,Sequence,binding signal
1,GATGATTGTTCTCCCAGCTGATGAATTGTAAACATCGAGTAAACAAATTTTCCTAATCTTTCTGTTCAAGCGCCATCTAC,5.2 RPM ratio (pull-down/input)
2,GATGATTGTTCTCCCAGCTGATGAATTTCGAACCTCGAGTAAACAAATTTTCCTAATCTTTCTGTTCAAGCGCCATCTAC,0.301 RPM ratio (pull-down/input)
3,GATGATTGTTCTCCCAGCTGATGAATTTGTTGATTCGAGTAAACAAATTTTCCTAATCTTTCTGTTCAAGCGCCATCTAC,7.3 RPM ratio (pull-down/input)
4,GATGATTGTTCTCCCAGCTGATGAATTATTCCCATCGAGTAAACAAATTTTCCTAATCTTTCTGTTCAAGCGCCATCTAC,0.334 RPM ratio (pull-down/input)
5,GATGATTGTTCTCCCAGCTGATGAATTTAGCTACTCGAGTAAACAAATTTTCCTAATCTTTCTGTTCAAGCGCCATCTAC,1.83 RPM ratio (pull-down/input)
6,GATGATTGTTCTCCCAGCTGATGAATTTATGCGGTCGAGTAAACAAATTTTCCTAATCTTTCTGTTCAAGCGCCATCTAC,1.09 RPM ratio (pull-down/input)
7,GATGATTGTTCTCCCAGCTGATGAATTCTTGTCATCGAGTAAACAAATTTTCCTAATCTTTCTGTTCAAGCGCCATCTAC,0.625 RPM ratio (pull-down/input)
8,GATGATTGTTCTCCCAGCTGATGAATTGGCCCGGTCGAGTAAACAAATTTTCCTAATCTTTCTGTTCAAGCGCCATCTAC,0.201 RPM ratio (pull-down/input)
9,GATGATTGTTCTCCCAGCTGATGAATTCGTGGTTTCGAGTAAACAAATTTTCCTAATCTTTCTGTTCAAGCGCCATCTAC,1.35 RPM ratio (pull-down/input)
10,GATGATTGTTCTCCCAGCTGATGAATTTTTTATTTCGAGTAAACAAATTTTCCTAATCTTTCTGTTCAAGCGCCATCTAC,0.301 RPM ratio (pull-down/input)
11,GATGATTGTTCTCCCAGCTGATGAATTATTCAACTCGAGTAAACAAATTTTCCTAATCTTTCTGTTCAAGCGCCATCTAC,0.381 RPM ratio (pull-down/input)
12,GATGATTGTTCTCCCAGCTGATGAATTCTACGCATCGAGTAAACAAATTTTCCTAATCTTTCTGTTCAAGCGCCATCTAC,0.854 RPM ratio (pull-down/input)
13,GATGATTGTTCTCCCAGCTGATGAATTCTTAGTTTCGAGTAAACAAATTTTCCTAATCTTTCTGTTCAAGCGCCATCTAC,0.302 RPM ratio (pull-down/input)
14,GATGATTGTTCTCCCAGCTGATGAATTGTAATTGTCGAGTAAACAAATTTTCCTAATCTTTCTGTTCAAGCGCCATCTAC,2.31 RPM ratio (pull-down/input)
15,GATGATTGTTCTCCCAGCTGATGAATTTCCGTTATCGAGTAAACAAATTTTCCTAATCTTTCTGTTCAAGCGCCATCTAC,0.615 RPM ratio (pull-down/input)
16,GATGATTGTTCTCCCAGCTGATGAATTGTTTTGATCGAGTAAACAAATTTTCCTAATCTTTCTGTTCAAGCGCCATCTAC,4.03 RPM ratio (pull-down/input)
17,GATGATTGTTCTCCCAGCTGATGAATTTATTGTATCGAGTAAACAAATTTTCCTAATCTTTCTGTTCAAGCGCCATCTAC,5.25 RPM ratio (pull-down/input)
18,GATGATTGTTCTCCCAGCTGATGAATTTATGATATCGAGTAAACAAATTTTCCTAATCTTTCTGTTCAAGCGCCATCTAC,1.11 RPM ratio (pull-down/input)
19,GATGATTGTTCTCCCAGCTGATGAATTTTTTACCTCGAGTAAACAAATTTTCCTAATCTTTCTGTTCAAGCGCCATCTAC,0.228 RPM ratio (pull-down/input)
20,GATGATTGTTCTCCCAGCTGATGAATTCAGCATGTCGAGTAAACAAATTTTCCTAATCTTTCTGTTCAAGCGCCATCTAC,4.71 RPM ratio (pull-down/input)
